Experimental data taken from PubChem BioAssay AID1779 (Sanford-Burnham Center for Chemical Genomics, 2009).
Out of some 290,000 compounds screened, about 160 (0.055%) were called active. For the sample, actives were picked, then their nearest neighbours and some compounds at random. Values without a mark were called inactive. Cut-off read from the data, not from the text of the source: active = inhibition above about 50%; inactive = the rest.

Each molecule was assayed against Tyrosine-protein phosphatase non-receptor type 22 (Homo sapiens) (UniProt Q9Y2R2) (assay: inhibitors of LYP phosphatase, biochemical, fluorescence intensity, uHTS (AID 1779;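 note: plate controls were vehicle with enzyme for no effect and no enzyme for full effect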)). Details: recombinant LYP phosphatase, at 11.5 µM, active compounds read high.
Sequence of Tyrosine-protein phosphatase non-receptor type 22 (Homo sapiens) (Q9Y2R2 whole entry, looked up): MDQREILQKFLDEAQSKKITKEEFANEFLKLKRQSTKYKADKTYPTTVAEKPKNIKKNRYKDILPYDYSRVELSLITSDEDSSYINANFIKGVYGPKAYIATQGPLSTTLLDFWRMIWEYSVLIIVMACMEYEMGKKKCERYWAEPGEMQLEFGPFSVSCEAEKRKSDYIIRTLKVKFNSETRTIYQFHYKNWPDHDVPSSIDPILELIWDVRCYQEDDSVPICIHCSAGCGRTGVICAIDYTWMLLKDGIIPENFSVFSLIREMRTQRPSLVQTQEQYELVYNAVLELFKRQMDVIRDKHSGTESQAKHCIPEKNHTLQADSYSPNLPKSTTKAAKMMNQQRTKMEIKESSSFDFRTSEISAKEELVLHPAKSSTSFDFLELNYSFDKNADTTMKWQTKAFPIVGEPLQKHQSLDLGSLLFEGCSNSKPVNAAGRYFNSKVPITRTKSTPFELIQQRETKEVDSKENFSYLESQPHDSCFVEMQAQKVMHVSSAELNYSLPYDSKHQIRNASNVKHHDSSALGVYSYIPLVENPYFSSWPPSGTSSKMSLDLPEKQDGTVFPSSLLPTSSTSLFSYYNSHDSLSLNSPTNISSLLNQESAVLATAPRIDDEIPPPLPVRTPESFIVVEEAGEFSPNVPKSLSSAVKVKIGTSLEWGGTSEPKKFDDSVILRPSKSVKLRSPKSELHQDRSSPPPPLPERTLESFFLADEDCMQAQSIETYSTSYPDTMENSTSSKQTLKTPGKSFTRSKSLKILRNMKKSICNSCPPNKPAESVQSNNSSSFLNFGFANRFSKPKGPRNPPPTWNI
Molecule `O=C(NCc1ccccc1)C(c1ccccc1F)N(CC1CCCO1)C(=O)c1ccccn1` (configuration not stated) has an inhibition of -7.1%. For `Cc1nnc(SCc2cccs2)[nH]c1=O`, the inhibition was -5.9%. `Cc1ccc(NC(=O)c2cccc3ccccc23)cc1` showed an inhibition of -8.7%. With `Cc1cccc(C)c1N1CCN(c2n[nH]c(N)n2)CC1` the inhibition was -8.3%. Work on `Cc1cccc(-n2ccc(=O)c(C(=O)Nc3ccc(S(=O)(=O)Nc4onc(C)c4C)cc3)n2)c1` yielded an inhibition of -7.6%. With `CSCC[C@H](NC(=O)Nc1cccc(C(F)(F)F)c1)C(=O)O` the inhibition was 61.2% (active). `CCCCN(C)CCC(=O)Nc1ccc2c(c1)CCC2` gave an inhibition of -2.9%. In the case of `CC(C)CCNC(=O)c1ccc2c(SCC(=O)O)c3c(nc2c1)CCC3`, the inhibition was -1.8%. Molecule `COc1cc(SC#N)ccc1N=Cc1c(C)[nH]n(-c2ccc(C)cc2C)c1=O` has an inhibition of -3.1%. `CC1=NN(c2ccccc2)C(=O)/C1=C\C=C1\N(C)c2ccccc2C1(C)C` gave an inhibition of 6.4%. `O=C(O)CCCN1C(=O)/C(=C\c2ccc(-c3nc4ccccc4s3)o2)SC1=S` gave an inhibition of 6.8%. For `CCN1C(=O)C(CC(=O)Nc2ccc(OC)cc2)N(CCN2CCOCC2)C1=S` (configuration not stated), the inhibition was -9.2%. Work on `CCOC(=O)c1c(-c2cccc3ccccc23)csc1NC(=O)C1C2CCC(O2)C1C(=O)O` (configuration not stated) yielded an inhibition of 4.2%. With `O=C(COc1ccc(Cl)cc1Cl)Nc1ccc(Cl)cn1` the inhibition was -4.3%. `Cc1cccc(NC(=O)c2ccc(OC3CSC3)cc2)c1` gave an inhibition of -5%. `COc1ccc(N2CCN(C(=O)c3ccc(S(=O)(=O)N4CCCC4)cc3)CC2)cc1` showed an inhibition of -0.4%. With `CCOc1ccccc1-c1cc(C(=O)N/N=C/c2ccc(O)c(OC)c2)c2ccccc2n1` the inhibition was 64.5% (active). `O=C(CS(=O)CC(=O)Nc1ccc(Cl)cc1)NCC1OCCc2ccccc21` (configuration not stated) was tested, and the inhibition was 52.3% (active). Molecule `COc1cc(N(C)C)c([N+](=O)[O-])cc1C(=O)NC(C)CNc1ccc([N+](=O)[O-])cc1Cl` (configuration not stated) has an inhibition of -7.4%. With `CC(=O)Nc1ccc(SCC(=O)Nc2ccc(Cl)cn2)cc1` the inhibition was 77.1% (active). In the case of `COc1ccc2[nH]c(C)c(CCNC(=S)Nc3cc(C)cc(C)c3)c2c1`, the inhibition was 2.4%. In the case of `CCCc1nc2ccc([N+](=O)[O-])cc2[nH]1`, the inhibition was -5.4%. In the case of `Cc1ccc(-n2c(=O)c3cc4c(=O)n(-c5ccc(C)c(C)c5)c(=O)c4c(C(=O)c4ccc(C(=O)O)cc4)c3c2=O)cc1C`, the inhibition was 85.8% (active). In the case of `COCCN(C(=O)COC(=O)c1cccc2ccccc12)c1c(N)n(Cc2ccccc2)c(=O)[nH]c1=O`, the inhibition was -10.3%. `Nc1ccc2nc3c(=O)n(C4CCCCC4)c(=O)[nH]c3nc2c1` gave an inhibition of 4.7%. In the case of `O=C(N=C1SC2CS(=O)(=O)CC2N1Cc1ccccc1Cl)C1CC1` (configuration not stated), the inhibition was -11.3%. In the case of `OCCC1CN(Cc2cccn2-c2ncccn2)CCN1C1CCCC1` (configuration not stated), the inhibition was -9.8%. `O=C(O)c1ccc(NC(=S)NC(=O)c2ccc(-c3ccc(Br)cc3)o2)cc1` was tested, and the inhibition was 86.9% (active). Work on `CC(C)c1c(O)c2c(n(-c3ccccc3)c1=O)CCCC2` yielded an inhibition of 1%. In the case of `c1cc(OCCCN2CCCCC2)ccc1CN1CCCCC1`, the inhibition was -8%. `c1ccc2c(c1)NC1(CCCC1)n1c-2nc2ccccc21` gave an inhibition of -16.8%. Work on `O=C(NC1CCSc2ccccc21)c1ccc(C(F)(F)F)cc1` (configuration not stated) yielded an inhibition of -7.3%. Molecule `CCCNC(=O)c1ccccc1N1CCN(CCCCN2C(=O)C3CCCCN3C2=O)CC1` (configuration not stated) has an inhibition of -16.7%. For `CCOC(=O)c1sc2nc3c(SCCC(=O)O)cc(C(=O)c4cc(OC)ccc4O)cn3c(=O)c2c1C`, the inhibition was 53.3% (active). In the case of `Brc1cccc(C2Nc3cccc4cccc(c34)N2)c1`, the inhibition was -6.2%. Work on `CCOc1cc(/C=N\NC(=O)c2ccc(NC(=O)C(C)(C)C)cc2)ccc1OC(=O)c1ccc(C)cc1` yielded an inhibition of -4%. In the case of `COc1ccc(NC(=O)CN2C(=O)/C(=C3\SC(=S)N(CCC(=O)O)C3=O)c3ccccc32)cc1`, the inhibition was 69.2% (active). Work on `CC(=O)Nc1ccc(NC(=O)CSc2ccc(C)cc2)cc1` yielded an inhibition of -2.7%. For `CCOC(=O)NC(=O)C(=CNc1ccc(C)cc1)C(=O)NC(=O)OCC`, the inhibition was 57.4% (active). `c1ccc(-c2nc(-c3ccccn3)nc(-c3ccccn3)n2)nc1` gave an inhibition of -4%. `Cc1ccc(C(=O)O)cc1NC(=O)c1ccc2c(c1)C(=O)N(c1ccc([N+](=O)[O-])cc1)C2=O` was tested, and the inhibition was 50.3% (active). Molecule `Cc1ccc(C(C(=O)NC2CCCC2)N2CCc3ccccc32)cc1` (configuration not stated) has an inhibition of 0.4%. `CCCCCOc1ccc(Cl)cc1CN1CCOCC1` was tested, and the inhibition was -8.9%. Molecule `O=C(NNC(=O)c1ccccc1)C(=O)N1CCCCC1` has an inhibition of 2.5%. With `CCCOC(=O)c1c(-c2ccc(C)cc2C)csc1NC(=O)C1C2CCC(O2)C1C(=O)O` (configuration not stated) the inhibition was 66.6% (active). `N#Cc1c(N2CCCC2)nc(N)c2c(N)nc(N3CCCC3)cc12` was tested, and the inhibition was 65.7% (active). `N#C/C(=C\c1ccccc1O)C(=O)Nc1cccnc1` gave an inhibition of -9%. Molecule `COc1cc(/C=C(\C#N)C(=O)Nc2cccc(C(=O)O)c2)ccc1OCc1ccc(Cl)cc1` has an inhibition of 15%. In the case of `COc1ccccc1N1CCN(C(=O)C2CCN(C(=O)c3ccccc3C)CC2)CC1`, the inhibition was -10.9%. In the case of `COc1ccc(C2CC(c3ccc(C)cc3)=NN2C(=O)CCC(=O)O)cc1OC` (configuration not stated), the inhibition was 89.2% (active). Molecule `Cc1ccc(C)c(CN2C(=O)COc3ccccc32)c1` has an inhibition of -5.6%. With `Cc1ccc(C)n1-c1ccc(-c2ccn[nH]2)cc1` the inhibition was 50% (active). For `O=c1c(Cc2ccc(F)cc2)c(O)ccn1C1CC1`, the inhibition was -9%. `Cc1nc2c(c(=O)n1Cc1ccccc1Cl)c1nc3ccccc3nc1n2Cc1ccco1` gave an inhibition of -4.4%. Molecule `O=C(O)C1Nc2c(cccc2C(F)(F)F)C2C=CCC12` (configuration not stated) has an inhibition of -2.1%. With `O=C(c1cccs1)N1CCCC1` the inhibition was -12%. For `Cc1ccc(N2CCN(CCCN3C(=O)C4CCCN4C3=O)CC2)cc1` (configuration not stated), the inhibition was 1.4%. For `CCC(=O)N1CCc2nc(-c3ccccc3)sc2C1`, the inhibition was -5.1%. With `Nc1ccc(N2CCN(CCCCN3C(=O)C4CCCN4C3=O)CC2)cc1` (configuration not stated) the inhibition was -25%. `COc1ccc(OC(C)C(=O)N2CCOCC2)cc1` (configuration not stated) showed an inhibition of -9.8%. Work on `CCOC(=O)c1sc2nc3c(SCC(=O)O)cc(C(=O)c4cc(F)ccc4O)cn3c(=O)c2c1C` yielded an inhibition of 5.2%. `CC(=O)N(C)c1ccc(NC(=S)Nc2cccc3ccccc23)cc1` gave an inhibition of -2.8%. Work on `CN(C)S(=O)(=O)N1CCc2ccc(NC(=O)C3CCCO3)cc2C1` (configuration not stated) yielded an inhibition of -10.7%. Work on `CCOC(=O)C1=C(CP(=O)(c2ccccc2)c2ccccc2)NC(=O)NC1c1ccc(OC)cc1` (configuration not stated) yielded an inhibition of 4%. `COC(=O)C(C(=O)NCC1CCCO1)C1CCCC1` (configuration not stated) was tested, and the inhibition was -6.5%. In the case of `O=C1C2C(C(=O)N1/N=C/c1cccc([N+](=O)[O-])c1)C1C=CC2C12CC2` (configuration not stated), the inhibition was 51.6% (active). `COc1ccc(CNC(=O)c2cc(-c3cc(C)ccc3O)n[nH]2)cc1` showed an inhibition of -3.7%. `COc1ccc(Cc2nnc(NC(=O)c3ccccc3Cl)s2)cc1OC` gave an inhibition of -9.8%. `O=C(NCCc1ccccn1)C1CCN(S(=O)(=O)c2ccc(Cl)cc2)CC1` was tested, and the inhibition was -6.8%. With `c1ccc2c(CN3CCCCC3)csc2c1` the inhibition was 68.1% (active). `Cc1c(C(=O)O)sc2nc(/C=C/c3cccc(O)c3)[nH]c(=O)c12` showed an inhibition of -5.3%. Work on `CC(=O)/C=C(\C)NCCNc1c(F)c(F)c(CO)c(F)c1F` yielded an inhibition of -3.3%.
